Measured values taken from PubChem BioAssay (NCATS).
Inconclusive results are not listed. The source made the active and inactive calls. Unless noted, calls come from the whole dose curve; as a rule, active = well fitted curve in the direction sought with a large enough effect; inconclusive = small, poorly fitted or top-dose-only effect, or another doubt; inactive = no such curve, though single readings can be large; an effect the other way counts as inactive or inconclusive.

Key:
[1] = molecular target: Cytochrome P450 1A2 (Homo sapiens) (UniProt P05177); test: p450-cyp1a2 (AID 410; calls by dose curve; note: potency is the fitted concentration of half-maximal effect;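 for activity change, negative = inhibition: -100% = full effect of reference inhibitor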)
Summary of the method: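 Luminescent readout of luciferin formed from Luciferin-ME by human CYP1A2; data normalized against complete inhibition by 57 uM furafylline. Enzyme 20nM, substrate 100uM at Km, 100mM KPO4 buffer, 60 min reaction at room temperature.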

[2] = Stat Signaling Pathway (AID 446; active = well fitted curve in either direction with a large enough effect, not every such curve was filed as active;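 note: ME-180 cervical cancer cells given 40 pM IL-6 alongside compound; SIE-controlled beta-lactamase reporter measured as 460/530 nm FRET emission ratio; % is set by controls: 0 for no effect and ±100 for the full control effect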); settings: ME-180 SIE beta-lactamase reporter, IL-6 stimulated, 5 h; at 7.69 µM (top of the series) unless noted
Summary of the method: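 ME-180 SIE-bla cells; overnight plating; cpd + IL-6 40 pM, 5 h, 37 C; LiveBLAzer 2.5 h RT; 460/530 nm emission ratio. Normalized to 300 pM IL-6 and 125 nM JAK inhibitor controls.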

[3] = molecular target: Glucocorticoid receptor (Homo sapiens) (UniProt P04150); test: GR-GFP Redistribution (AID 450;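 active = compounds whose dose series gives a full or clear partial fitted curve of increased nuclear translocation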; note: potency is the fitted concentration of half-maximal effect); settings: U2OS GR-GFP nuclear translocation, laser cytometry, 2 h
[4] = molecular target: Glucocorticoid receptor (Homo sapiens) (UniProt P04150); test: GR-EFC Redistribution (AID 451; calls by dose curve; note: potency is the fitted concentration of half-maximal effect); settings: CHO-K1 GR-EFC translocation, beta-gal luminescence, 2 h
Summary of the method: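 Translocation of GR-ED fusion to nuclear EA restores b-gal, read by luminescence after 1 h room-temperature detection. Engineered CHO-K1 biosensor cells, 1,000/well, exposed 2 h at 37 C to titrations up to 46 uM final.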

[5] = molecular target: Mitogen-activated protein kinase 10 (Mus musculus) (UniProt Q61831); test: JNK3 AlphaScreen Assay (AID 530; active = well fitted curve in either direction with a large enough effect, not every such curve was filed as active;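 note: kinase came from lysate of stimulated human HepG2 cells; signal reports phosphorylation of biotinylated GST-cJun 1-79 at Ser73 with 10 µM ATP; % is set by controls: 0 for no effect and ±100 for the full control effect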)
Summary of the method: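 Compound titrations were preincubated 15 minutes at room temperature with substrate, antibody and pre-activated JNK3-containing HepG2 lysate. Reactions were started with 10 uM ATP and stopped with EDTA-containing bead buffer for AlphaScreen detection.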

[6] = molecular target: 3',5'-cyclic-AMP phosphodiesterase 4B (Homo sapiens) (UniProt Q07343); test: qHTS Assay for Inhibitors of PDE-IV (AID 607; active = well fitted activation curve with a large enough effect in the main read-out, with a control signal flat, not every such curve was filed as active; note: % of control where 0% means no effect)
Summary of the method: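 ACTOne HEK293 cells carry a modified cAMP-gated CNG channel and express endogenous PDE4; plated 1000 cells/well, compounds up to 22.9 uM final. Membrane-potential dye fluorescence (ex 535/em 590) was read; parental cells received 10 uM forskolin + 100 uM RO 20-1724.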

[7] = molecular target: Cytochrome P450 3A4 (Homo sapiens) (UniProt P08684); test: qHTS Assay for Inhibitors and Substrates of Cytochrome P450 3A4 (AID 884); note: potency is the fitted concentration of half-maximal effect; nearly all actives have a fitted effect of over 50% in size
Summary of the method: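 20 nM human CYP3A4 with 25 uM Luciferin-PPXE (at KM) in 200 mM KPO4, preincubated 10 min with compound; NADPH regeneration started a 60 min RT reaction. Luciferin detected by luminescence, normalized to 57 uM ketoconazole as full inhibition.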

[8] = molecular target: Cytochrome P450 3A4 (Homo sapiens) (UniProt P08684); test: qHTS Assay for Activators of Cytochrome P450 3A4 (AID 885); note: nearly all actives have a fitted effect of over 65% in size
Summary of the method: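 20nM CYP3A4 + 25uM Luciferin-PPXE (=KM), 200mM KPO4; cpd 10 min RT; NADPH regen, 60 min RT; stop w/ detection buffer, 20 min; luminescence. Normalized to 57 uM ketoconazole.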

[9] = qHTS Assay for Lipid Storage Modulators (AID 1519; calls by dose curve); settings: Drosophila S3 cells, BODIPY lipid droplet/cell ratio, laser cytometry, cells loaded with oleic acid; for activity change, negative = inhibition: at 57.5 µM (top of the series)
Summary of the method: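 Cells seeded at 5,000 per well were treated with compounds over a concentration series and loaded with oleic acid (400 uM, as added). Lipid droplet fluorescence (488 nm excitation, 500-530 nm channel) was read by laser-scanning cytometry and normalized to 20 uM Triacsin C.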

[10] = molecular target: Ubiquitin carboxyl-terminal hydrolase 1 (Homo sapiens) (UniProt O94782); test: Inhibitors of USP1/UAF1: Pilot qHTS (AID 504865); note: nearly all actives have a fitted effect of over 35% in size; note: potency is the fitted concentration of half-maximal effect
Summary of the method: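 Kinetic fluorescence assay: 1nM USP1/UAF1, 15 min compound preincubation, then 150nM Ub-Rho; 480/540 nm.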

[11] = Primary qHTS for small molecule stabilizers of the endoplasmic reticulum resident proteome: Secreted ER Calcium Modulated Protein (SERCaMP) assay (AID 1508630); note: % is set by controls: 0 for no effect and ±100 for the full control effect
Summary of the method: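 GLuc-SERCaMP-expressing SH-SY5Y cells, pretreated 16 h with compound, are challenged with thapsigargin to empty ER calcium stores; after 4 h, coelenterazine is added directly to the medium and luminescence is imaged.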

[12] = molecular target: Lysosomal acid glucosylceramidase (Homo sapiens) (UniProt P04062); test: Glucocerebrosidase-p2 (AID 348; in the data active = potency below about 10 µM; note: potency is the fitted concentration of half-maximal effect); settings: purified GBA, blue fluorogenic substrate, 40 min
Summary of the method: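 Compounds titrated from 0.6 nM upwards against 0.2 nM enzyme in pH 5.9 citric acid/KH2PO4, taurocholate, tween-20; blue fluorogenic substrate 80 uM, 40 min room temperature, stopped and read Ex 365/Em 440 for AC50.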

[13] = AP1 Signaling Pathway (AID 357; active = well fitted curve in either direction with a large enough effect, not every such curve was filed as active;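 note: ME-180 reporter cells stimulated with EGF at its EC50 level; % is set by controls: 0 for no effect and ±100 for the full control effect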); settings: ME-180 (cervical carcinoma) AP-1-bla reporter, EGF-induced, beta-lactamase ratio, 5 h; at 7.69 µM (top of the series) unless noted
Summary of the method: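 Modulation of EGF-driven AP-1 transcription was assessed with a beta-lactamase reporter in ME-180 cells. Compound and EC50 EGF were co-incubated 5 hours at 37 °C before 2.5-hour CCF4 loading at room temperature and dual-emission reading.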

[14] = molecular target: Rap guanine nucleotide exchange factor 3 (Homo sapiens) (UniProt O95398); test: Confirmatory qHTS for antagonist of cAMP-regulated guanine nucleotide exchange factor 3 (EPAC1) (AID 1645880);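 note: plate controls were DMSO only for no effect and full effect of the ATA control for full effect; nearly all actives have a fitted effect of over 55% in size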
Summary of the method: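 Nucleotide exchange uses 100 nM EPAC1, 250 nM RAP1B-BODIPY-GDP and 50 uM GDP, with compounds in a concentration-titration series. After 5 min at room temperature, fluorescence (480 nm ex/540 nm em) is read every 5 min for 30 min. Data are normalized to control ATA and DMSO.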

[15] = molecular target: Rap guanine nucleotide exchange factor 4 (Homo sapiens) (UniProt Q8WZA2); test: Confirmatory qHTS for antagonist of cAMP-regulated guanine nucleotide exchange factor 4 (EPAC2) (AID 1645885); note: % is set by controls: 0 for no effect and ±100 for the full control effect; nearly all actives have a fitted effect of over 25% in size
[16] = NFAT Signaling Pathway (AID 444; active = well fitted curve in either direction with a large enough effect, not every such curve was filed as active); settings: Jurkat NFAT-bla M1, carbachol, beta-lactamase ratio, 5 h; at 7.69 µM (top of the series) unless noted
Summary of the method: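 Read-out: CCF4 FRET ratio (460 nm/530 nm) after 1 h RT dye loading, used for %activity and AC50 from titration series. Cells: Jurkat NFAT-β-lactamase/M1 line, treated with compound plus 1 uM carbachol for 5 h, 37 °C.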

[17] = molecular target: Dual specificity protein kinase CLK4 (Homo sapiens) (UniProt Q9HAZ1); test: qHTS Assay for Inhibitors of CDC-like Kinase 4 (Kinase-Glo Assay) (AID 1770); note: % is set by controls: 0 for no effect and ±100 for the full control effect; nearly all actives have a fitted effect of over 65% in size
Summary of the method: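 Inhibition was judged from remaining ATP, measured by Ultra-Glo luciferase bioluminescence after Clk4 (25 nM) had acted on RS peptide at 1 uM ATP for 4.5 hours, room temperature.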

[18] = molecular target: Dual specificity protein kinase CLK4 (Homo sapiens) (UniProt Q9HAZ1); test: qHTS Assay for Inhibitors of CDC-like Kinase 4 (ADP-FP Assay) (AID 1795);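 note: recombinant human CLK4 phosphorylating RS repeat peptide at 1 µM ATP; % is set by controls: 0 for no effect and ±100 for the full control effect; nearly all actives have a fitted effect of over 60% in size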
Summary of the method: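 Inhibition of ADP formation by 6.25 nM Clk4 is measured using 1 uM ATP and 100 uM RS repeat peptide over one hour. Produced ADP displaces a fluorescent tracer from antibody, lowering polarization.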

[19] = molecular target: Rap guanine nucleotide exchange factor 3 (Homo sapiens) (UniProt O95398); test: Confirmatory qHTS for agonist of cAMP-regulated guanine nucleotide exchange factor 3 (EPAC1) (AID 1645881);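 note: EPAC1 catalysed release of BODIPY-GDP from Rap1B seen as fluorescence loss; 100% = effect of cAMP agonist control; nearly all actives have a fitted effect of over 75% in size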
[20] = molecular target: Rap guanine nucleotide exchange factor 4 (Homo sapiens) (UniProt Q8WZA2); test: Confirmatory qHTS for agonist of cAMP-regulated guanine nucleotide exchange factor 4 (EPAC2) (AID 1645884);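 note: nucleotide exchange releases bodipy-GDP from Rap1 and this lowers its fluorescence; nearly all actives have a fitted effect of over 65% in size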; note: potency is the fitted concentration of half-maximal effect
[21] = measured here: cell count channel max response
[22] = measured here: lipid channel max response

Chain of 3',5'-cyclic-AMP phosphodiesterase 4B (Homo sapiens) (Q07343 whole entry, looked up): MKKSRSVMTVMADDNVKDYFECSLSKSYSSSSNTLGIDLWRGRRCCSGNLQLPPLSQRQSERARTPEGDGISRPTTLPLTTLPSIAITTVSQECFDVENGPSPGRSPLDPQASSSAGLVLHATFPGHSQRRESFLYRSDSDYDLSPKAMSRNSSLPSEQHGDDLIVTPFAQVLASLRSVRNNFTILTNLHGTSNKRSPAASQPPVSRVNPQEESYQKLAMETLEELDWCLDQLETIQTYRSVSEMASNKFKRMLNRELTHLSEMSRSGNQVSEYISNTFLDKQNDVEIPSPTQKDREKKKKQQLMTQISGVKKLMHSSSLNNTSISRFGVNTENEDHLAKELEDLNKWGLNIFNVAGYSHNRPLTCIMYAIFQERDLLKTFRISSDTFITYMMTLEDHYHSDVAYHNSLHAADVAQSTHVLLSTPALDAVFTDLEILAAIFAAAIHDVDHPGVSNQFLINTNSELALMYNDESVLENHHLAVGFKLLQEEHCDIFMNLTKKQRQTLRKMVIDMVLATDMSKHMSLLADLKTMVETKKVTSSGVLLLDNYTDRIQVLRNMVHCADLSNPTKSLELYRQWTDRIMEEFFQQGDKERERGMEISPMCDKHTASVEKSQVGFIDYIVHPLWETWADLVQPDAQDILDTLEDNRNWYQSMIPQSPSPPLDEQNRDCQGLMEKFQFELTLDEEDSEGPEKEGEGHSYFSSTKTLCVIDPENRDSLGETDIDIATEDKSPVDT
Chain of Cytochrome P450 3A4 (Homo sapiens) (P08684 whole entry, looked up): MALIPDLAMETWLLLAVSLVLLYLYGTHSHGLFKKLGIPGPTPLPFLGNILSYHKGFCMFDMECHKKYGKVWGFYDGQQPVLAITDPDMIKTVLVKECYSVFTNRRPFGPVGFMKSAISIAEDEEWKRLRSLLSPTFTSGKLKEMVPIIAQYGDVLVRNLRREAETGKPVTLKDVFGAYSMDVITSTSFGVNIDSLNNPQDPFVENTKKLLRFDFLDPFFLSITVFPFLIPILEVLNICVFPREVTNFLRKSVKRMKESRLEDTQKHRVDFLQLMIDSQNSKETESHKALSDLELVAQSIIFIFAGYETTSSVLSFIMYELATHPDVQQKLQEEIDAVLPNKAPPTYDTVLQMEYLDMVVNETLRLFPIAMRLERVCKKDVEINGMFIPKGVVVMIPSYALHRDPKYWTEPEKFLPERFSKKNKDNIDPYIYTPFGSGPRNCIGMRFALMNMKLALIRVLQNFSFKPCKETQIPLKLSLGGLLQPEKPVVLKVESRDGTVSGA
Chain of Dual specificity protein kinase CLK4 (Homo sapiens) (Q9HAZ1 whole entry, looked up): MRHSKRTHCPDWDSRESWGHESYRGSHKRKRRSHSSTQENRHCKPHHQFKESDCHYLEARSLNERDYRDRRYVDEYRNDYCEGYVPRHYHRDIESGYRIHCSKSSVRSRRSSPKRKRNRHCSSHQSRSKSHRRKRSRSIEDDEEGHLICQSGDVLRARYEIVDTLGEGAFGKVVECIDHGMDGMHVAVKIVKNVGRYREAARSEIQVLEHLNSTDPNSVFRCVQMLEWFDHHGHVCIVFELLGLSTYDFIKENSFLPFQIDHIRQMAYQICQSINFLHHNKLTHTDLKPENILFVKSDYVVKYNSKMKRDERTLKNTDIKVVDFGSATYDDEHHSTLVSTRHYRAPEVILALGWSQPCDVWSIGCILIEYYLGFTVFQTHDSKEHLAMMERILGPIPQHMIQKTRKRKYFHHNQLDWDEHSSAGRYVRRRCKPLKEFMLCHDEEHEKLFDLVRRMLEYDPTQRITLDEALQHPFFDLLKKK
Chain of Lysosomal acid glucosylceramidase (Homo sapiens) (P04062 whole entry, looked up): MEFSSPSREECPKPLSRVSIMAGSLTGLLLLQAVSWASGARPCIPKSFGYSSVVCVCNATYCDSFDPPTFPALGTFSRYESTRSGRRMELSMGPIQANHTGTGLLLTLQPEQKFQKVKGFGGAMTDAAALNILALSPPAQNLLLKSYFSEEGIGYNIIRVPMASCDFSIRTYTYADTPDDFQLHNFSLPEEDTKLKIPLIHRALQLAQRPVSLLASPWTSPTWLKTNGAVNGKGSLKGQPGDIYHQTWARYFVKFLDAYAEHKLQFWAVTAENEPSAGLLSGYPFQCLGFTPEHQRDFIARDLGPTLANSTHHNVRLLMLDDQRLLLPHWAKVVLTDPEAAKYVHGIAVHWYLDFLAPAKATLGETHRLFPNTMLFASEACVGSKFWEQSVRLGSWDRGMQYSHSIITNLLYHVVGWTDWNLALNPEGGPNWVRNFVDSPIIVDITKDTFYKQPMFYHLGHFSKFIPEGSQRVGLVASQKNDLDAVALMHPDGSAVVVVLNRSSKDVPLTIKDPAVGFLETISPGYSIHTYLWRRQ
Chain of Rap guanine nucleotide exchange factor 3 (Homo sapiens) (O95398 whole entry, looked up): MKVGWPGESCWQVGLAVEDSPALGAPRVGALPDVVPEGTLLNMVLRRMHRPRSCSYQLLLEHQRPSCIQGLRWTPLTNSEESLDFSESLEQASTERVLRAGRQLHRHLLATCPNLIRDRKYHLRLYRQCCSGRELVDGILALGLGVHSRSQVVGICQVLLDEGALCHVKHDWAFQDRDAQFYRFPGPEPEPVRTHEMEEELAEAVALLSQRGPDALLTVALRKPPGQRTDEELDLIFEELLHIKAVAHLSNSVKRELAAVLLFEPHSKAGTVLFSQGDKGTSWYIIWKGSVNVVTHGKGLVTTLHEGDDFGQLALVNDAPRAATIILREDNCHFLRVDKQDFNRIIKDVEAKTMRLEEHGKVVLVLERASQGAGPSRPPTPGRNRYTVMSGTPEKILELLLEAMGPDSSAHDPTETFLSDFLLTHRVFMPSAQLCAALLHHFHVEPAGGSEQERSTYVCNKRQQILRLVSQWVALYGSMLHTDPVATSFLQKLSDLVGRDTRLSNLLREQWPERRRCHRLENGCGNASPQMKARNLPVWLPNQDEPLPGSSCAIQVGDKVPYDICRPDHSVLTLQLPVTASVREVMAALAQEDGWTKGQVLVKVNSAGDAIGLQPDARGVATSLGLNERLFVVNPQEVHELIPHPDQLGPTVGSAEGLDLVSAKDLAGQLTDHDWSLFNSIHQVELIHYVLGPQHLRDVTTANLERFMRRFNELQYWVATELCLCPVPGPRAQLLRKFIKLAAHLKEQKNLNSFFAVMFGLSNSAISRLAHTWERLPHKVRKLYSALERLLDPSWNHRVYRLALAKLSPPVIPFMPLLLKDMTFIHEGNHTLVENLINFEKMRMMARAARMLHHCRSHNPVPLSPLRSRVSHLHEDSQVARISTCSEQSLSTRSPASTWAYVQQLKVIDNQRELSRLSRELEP
Chain of Rap guanine nucleotide exchange factor 4 (Homo sapiens) (Q8WZA2 whole entry, looked up): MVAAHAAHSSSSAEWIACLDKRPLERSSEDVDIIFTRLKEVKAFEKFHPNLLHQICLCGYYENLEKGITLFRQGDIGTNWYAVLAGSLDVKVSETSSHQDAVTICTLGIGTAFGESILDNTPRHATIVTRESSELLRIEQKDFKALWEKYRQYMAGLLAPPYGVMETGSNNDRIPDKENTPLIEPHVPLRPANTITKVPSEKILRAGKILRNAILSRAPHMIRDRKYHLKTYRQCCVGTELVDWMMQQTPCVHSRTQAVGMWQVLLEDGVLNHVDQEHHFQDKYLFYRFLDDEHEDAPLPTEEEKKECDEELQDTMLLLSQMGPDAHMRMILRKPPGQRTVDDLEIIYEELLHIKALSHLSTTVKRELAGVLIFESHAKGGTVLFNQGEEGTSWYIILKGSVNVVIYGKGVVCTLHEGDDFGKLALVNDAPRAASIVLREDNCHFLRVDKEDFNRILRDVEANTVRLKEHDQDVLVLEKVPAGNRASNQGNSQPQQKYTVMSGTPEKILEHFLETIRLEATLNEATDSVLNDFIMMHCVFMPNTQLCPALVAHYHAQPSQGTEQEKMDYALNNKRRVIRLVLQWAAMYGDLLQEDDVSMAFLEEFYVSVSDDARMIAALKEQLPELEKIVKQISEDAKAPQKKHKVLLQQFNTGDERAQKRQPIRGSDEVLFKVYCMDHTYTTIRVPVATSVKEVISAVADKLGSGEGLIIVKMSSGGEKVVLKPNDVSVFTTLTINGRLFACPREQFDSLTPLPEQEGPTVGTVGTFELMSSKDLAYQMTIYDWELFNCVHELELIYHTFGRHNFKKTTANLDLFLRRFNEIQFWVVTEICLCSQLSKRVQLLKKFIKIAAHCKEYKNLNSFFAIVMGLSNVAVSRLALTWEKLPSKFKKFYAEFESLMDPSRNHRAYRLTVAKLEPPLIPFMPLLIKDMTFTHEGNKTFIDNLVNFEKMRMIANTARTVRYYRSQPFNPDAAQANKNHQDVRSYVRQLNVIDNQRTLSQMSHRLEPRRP
Chain of Cytochrome P450 1A2 (Homo sapiens) (P05177 whole entry, looked up): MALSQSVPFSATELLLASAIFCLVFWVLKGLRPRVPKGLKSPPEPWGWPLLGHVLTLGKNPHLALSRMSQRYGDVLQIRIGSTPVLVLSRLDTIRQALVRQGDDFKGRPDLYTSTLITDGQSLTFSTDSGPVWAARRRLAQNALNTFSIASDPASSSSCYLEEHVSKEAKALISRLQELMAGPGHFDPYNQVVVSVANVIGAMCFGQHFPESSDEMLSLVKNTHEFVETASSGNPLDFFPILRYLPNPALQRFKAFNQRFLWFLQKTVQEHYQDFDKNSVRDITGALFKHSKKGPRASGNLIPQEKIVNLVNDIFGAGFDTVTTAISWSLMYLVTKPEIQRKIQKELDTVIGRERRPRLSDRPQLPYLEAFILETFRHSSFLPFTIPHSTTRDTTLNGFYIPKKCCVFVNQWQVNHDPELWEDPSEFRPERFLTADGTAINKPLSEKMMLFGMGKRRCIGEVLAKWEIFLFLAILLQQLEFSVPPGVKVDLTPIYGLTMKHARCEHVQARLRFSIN

CS(=O)(=O)Nc1cccc(-c2ccc3ncnc(NCc4cccnc4)c3c2)c1
active: Potency [1] 0.316 µM | Potency [7] 0.398 µM
2.04%: max response [9, 21]
inactive: activity, negative = inhibition [2] -6% | Potency [3] > 46 µM | Potency [4] > 46 µM | Potency [5] | Potency [6] | Potency [8] | activity change, negative = inhibition [9] 10.4% | Potency [10] | outcome [11]
13.1%: max response [9, 22]

COc1cccc(Cn2c(=O)c(-c3cccs3)nc3cnc(Nc4cccc(OC)c4)nc32)c1
active: Potency [1] 2.51 µM
inactive: Potency [12] > 11.4 µM | activity change, negative = inhibition [13] -17.2% | activity, negative = inhibition [2] 26.3% | Potency [3] > 9.22 µM | Potency [4] > 46 µM | Potency [5] | Potency [8] | outcome [11] | Potency [14] | Potency [15]

CN(C)c1ncc2nc(-c3ccc(F)cc3)c(=O)n(-c3ccccc3)c2n1
inactive: Potency [12] > 11.4 µM | activity change, negative = inhibition [13] -8.28% | activity change, negative = inhibition [16] 20.7% | activity, negative = inhibition [2] 28.3% | Potency [3] > 9.22 µM | Potency [4] > 46 µM | Potency [5] | Potency [17] | Potency [18] | Potency [10] | outcome [11] | Potency [14] | Potency [19] | Potency [20] | Potency [15]

CN(C)c1ncc2nc(CCc3ccccc3)c(=O)n(Cc3ccc(F)cc3)c2n1
inactive: Potency [12] > 11.4 µM | activity change, negative = inhibition [13] 8.4% | activity change, negative = inhibition [16] -4.39% | activity, negative = inhibition [2] 13.2% | Potency [3] > 9.22 µM | Potency [4] > 46 µM | Potency [6] | Potency [8] | outcome [11] | Potency [14] | Potency [19] | Potency [20] | Potency [15]
active: Potency [1] 10 µM

COc1ccccc1CNc1nc(-c2cccc(C#N)c2)nc2ccccc12
active: Potency [1] 1.26 µM
inactive: Potency [12] > 11.4 µM | activity, negative = inhibition [2] -22% | Potency [3] > 46 µM | Potency [4] > 46 µM | Potency [5] | Potency [8] | Potency [18] | outcome [11] | Potency [14] | Potency [19] | Potency [15]

COC(=O)N1CCC2(CCCN(c3cccc(-c4ccccc4)c3)C2)CC1
inactive: Potency [12] > 11.4 µM | activity change, negative = inhibition [13] 3.74% | activity, negative = inhibition [2] -6.31% | Potency [4] > 46 µM | Potency [5] | Potency [6] | outcome [11] | Potency [14] | Potency [19] | Potency [20] | Potency [15]

COc1ccc(Oc2ncc3nc(-c4cc(F)cc(F)c4)c(=O)n(C[C@H]4CCCO4)c3n2)cc1
inactive: Potency [12] > 11.4 µM | activity change, negative = inhibition [16] -11.6% | activity, negative = inhibition [2] -0.431% | Potency [3] > 9.22 µM | Potency [4] > 46 µM | Potency [5] | Potency [6] | Potency [18] | Potency [10] | outcome [11] | Potency [14] | Potency [19] | Potency [20] | Potency [15]

COc1cccc(Nc2ncc3nc(-c4cn(C)c5ccccc45)c(=O)n(C[C@H]4CCCO4)c3n2)c1
inactive: Potency [12] > 11.4 µM | activity change, negative = inhibition [13] -25.8% | activity change, negative = inhibition [16] -1.76% | activity, negative = inhibition [2] 8.32% | Potency [3] > 9.22 µM | Potency [4] > 46 µM | Potency [5] | Potency [6] | Potency [17] | Potency [18] | outcome [11] | Potency [14] | Potency [19] | Potency [20] | Potency [15]

COCCn1c(=O)c(-c2cccs2)nc2cnc(Nc3ccccc3)nc21
inactive: Potency [12] > 11.4 µM | activity change, negative = inhibition [13] 5.47% | activity, negative = inhibition [2] 14.8% | Potency [3] > 9.22 µM | Potency [5] | outcome [11] | Potency [14] | Potency [19] | Potency [15]

CN(C)c1ncc2nc(-c3cccs3)c(=O)n(C3CC3)c2n1
inactive: Potency [12] > 11.4 µM | activity change, negative = inhibition [13] 6.37% | activity change, negative = inhibition [16] 19.8% | Potency [3] > 9.22 µM | Potency [4] > 46 µM | outcome [11] | Potency [14] | Potency [15]
active: Potency [20] 19.9 µM

COc1ccccc1CNc1nc(-c2ccc3c(c2)OCO3)nc2ccccc12
inactive: activity change, negative = inhibition [13] 24.7% | activity, negative = inhibition [2] -8.69% | Potency [3] > 46 µM | Potency [4] > 46 µM | Potency [5] | Potency [6] | Potency [8] | Potency [17] | Potency [10] | outcome [11] | Potency [14] | Potency [19] | Potency [20] | Potency [15]
active: Potency [1] 0.631 µM | Potency [7] 1.26 µM

CCCCCCCCCCCCCC(=O)O[C@H](CC(=O)O)C[N+](C)(C)C
active: Potency [10] 79.4 µM
-2.97%: max response [9, 22]
-5.36%: max response [9, 21]
inactive: Potency [1] | Potency [3] > 46 µM | Potency [4] > 46 µM | Potency [5] | Potency [6] | activity change, negative = inhibition [9] 3.49% | outcome [11]

COc1cc(C)c2c(c1C=O)Oc1c(c(C)c(O)c3c1C(O)OC3=O)OC2=O (stereo unspecified)
5.41%: max response [9, 21]
11.3%: max response [9, 22]
inactive: Potency [8] | activity change, negative = inhibition [9] 4.32% | outcome [11]
active: Potency [7] 12.6 µM | Potency [10] 56.2 µM

Cc1cc(OC(=O)c2c(C)cc(O)cc2O)cc(O)c1C(=O)O
13%: max response [9, 21]
inactive: Potency [8] | activity change, negative = inhibition [9] 8.43% | Potency [10] | outcome [11]
23.1%: max response [9, 22]
active: Potency [7] 12.6 µM

COc1cccc(Cn2c(=O)c(-c3ccc(F)cc3)nc3cnc(N4CCOCC4)nc32)c1
inactive: Potency [12] > 11.4 µM | Potency [3] > 9.22 µM | Potency [4] > 46 µM | Potency [5] | Potency [6] | Potency [17] | Potency [18] | Potency [10] | outcome [11] | Potency [14] | Potency [19] | Potency [20] | Potency [15]
